CYP2C19 inhib: human CYP2C19 inhibition; P33261; CYP2C19 Supersomes, luciferin-H EGE luminescence, 30 min; inhibition, % at 5 µM; 21% of 96,000 active; AID 778;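 active means CYP2C19 inhibition above a set limit at 5 µM in the primary screen, cut at about 50% in these data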;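 further: plate controls were negative control wells for no effect and 2.5 mM tranylcypromine positive control for full effect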
CYP2C9 activ: CYP2C9 (human) activation; P11712; recombinant CYP2C9, luciferin-H conversion, luminescence; hits give high values; factor 1 = untreated enzyme, 0 = blocked; activation factor at 5 µM; 1.4% of 96,000 active; AID 1024;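 active means activation factor of 2 or more for CYP2C9 at a 5 µM dose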;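 further: 0 = sulfaphenazole-blocked wells and 1 = vehicle-only wells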
CYP2C19 activ: activators of human cytochrome P450 2C19; recombinant CYP2C19, luciferin-H EGE luminescence; hits give high values; 0 = fully inhibited enzyme, 1 = untreated enzyme; activation factor at 5 µM; 96,000 tested, under 10 active;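 active means activation factor of at least 2 at 5 µM in the primary screen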;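 further: 0 = wells with 2.5 mM tranylcypromine and 1 = vehicle-only wells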
CYP2C9 inhib: inhibitors of human CYP2C9. 20% of 96,000 active. CYP2C9 Supersomes, luciferin-H conversion, luminescence. inhibition, % at 5 µM;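 active means blocking of liver enzyme CYP2C9 beyond about 50% at 5 µM, limit read from the data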
PLAP activator: activates human placental alkaline phosphatase | AID 696 | purified PLAP enzyme, luminescent substrate read-out; hits give high values | 1.2% of 96,000 active | P05187 | activation fold at 20 µM; in the data active means activation fold above about 2
Target sequence (P05187 whole entry, looked up): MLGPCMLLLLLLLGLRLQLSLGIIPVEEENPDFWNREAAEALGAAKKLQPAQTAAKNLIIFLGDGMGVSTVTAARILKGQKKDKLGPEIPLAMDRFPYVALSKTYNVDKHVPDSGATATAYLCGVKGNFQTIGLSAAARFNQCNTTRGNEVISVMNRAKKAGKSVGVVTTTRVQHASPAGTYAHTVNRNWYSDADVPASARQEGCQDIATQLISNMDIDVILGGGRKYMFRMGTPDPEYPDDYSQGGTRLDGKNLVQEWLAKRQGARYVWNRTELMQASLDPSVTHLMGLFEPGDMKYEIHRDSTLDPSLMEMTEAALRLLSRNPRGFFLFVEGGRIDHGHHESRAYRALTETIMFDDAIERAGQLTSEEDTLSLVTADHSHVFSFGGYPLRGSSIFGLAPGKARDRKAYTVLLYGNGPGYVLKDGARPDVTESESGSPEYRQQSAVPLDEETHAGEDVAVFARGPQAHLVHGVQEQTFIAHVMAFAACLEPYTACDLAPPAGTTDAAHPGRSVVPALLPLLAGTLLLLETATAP
* marks the source's active call; other numbers are inactive results. Hits are enriched below; roughly 31% of the tested compounds scored in any of these assays.

SMILES | CYP2C19 inhib | CYP2C9 activ | CYP2C19 activ | CYP2C9 inhib | PLAP activator
Cn1c(=O)c(NCCO)c2c3c(cccc31)C(=O)c1ccccc1-2 | 20 | 0.5 | 0.8 | 45 | 0.9
Cc1cccc(N2CCN(C(=O)c3ccc(N4CCCC4=O)cc3)CC2)c1C | 52* | 0.3 | 0.5 | 70* | 1.6
CC(C)(C)NC(=O)C(=O)NNC(=O)C12CC3CC(CC(C3)C1)C2 | -8 | 0.9 | 1.1 | 12 | 1.6
Cc1ccc(S(=O)(=O)N(CC(=O)N2CCC(C(N)=O)CC2)Cc2ccc(F)cc2)cc1 | 30 | 0.6 | 0.7 | 38 | 1.4
CC(C)(Oc1ccc(Cl)cc1)C(=O)Nc1ncccn1 | 41 | 1 | 0.6 | -5 | 1.1
Cc1ccc(S(=O)(=O)Nc2cc(C)nn2-c2ccccc2)cc1 | 4 | 0 | 1 | 100* | 1
CCN1C(=O)c2cccc3c(S(=O)(=O)Nc4ccccc4)ccc1c23 | 60* | 0 | 0.4 | 100* | 1.1
N#Cc1c(NC(=O)CSc2n[nH]c(N)n2)oc(-c2ccccc2)c1-c1ccccc1 | 18 | 0.5 | 0.8 | 51* | 1.5
CCOc1ccccc1NC(=O)c1ccc(S(=O)(=O)N2CCOCC2)cc1 | 4 | 1.3 | 1 | -27 | 1
CCc1ccccc1NC(=O)CC(O)(C(=O)OC)C(F)(F)F (centres undefined) | 48 | 0.8 | 0.5 | 23 | 1
COCc1nnc(SCC(=O)NC(C)c2ccccc2)n1-c1ccccc1 (centres undefined) | 59* | 0.4 | 0.4 | 55* | 1
CC(C)Sc1nc(NCc2ccco2)c2c3c(sc2n1)COC(C)(C)C3 | 10 | 0.3 | 0.9 | 69* | 1.7
N#Cc1c(-c2ccccc2Cl)cc(C2CC2)nc1N | 74* | 1.5 | 0.3 | -53 | 1
COc1ccc(CN2C(=O)C3C4C=CC(C4)C3C2=O)cc1 (centres undefined) | 16 | 0.9 | 0.8 | 8 | 1
O=C1C2C3c4ccccc4C(c4ccccc43)C2C(=O)N1/N=C/c1cccc(O)c1 (centres undefined) | 33 | 1 | 0.7 | -1 | 1
N/C(=N\OC(=O)c1ccccc1Cl)c1ccccn1 | 38 | 0.6 | 0.6 | 40 | 0.8
CCC(=O)Nc1nc2ccccc2n1CCN1CCOCC1 | 1 | 1 | 1 | 4 | 1.3
COc1ccc2c(c1)CCc1c(C(=O)NCc3cccnc3)noc1-2 | -8 | 0.9 | 1.1 | 6 | 1.1
Cc1cc(C(=O)N/N=C/c2cc(Br)ccc2OC(=O)c2ccccc2)n[nH]1 | 23 | 0.4 | 0.8 | 61* | 1.1
Cc1ccc(CSCc2nnc(SCC(=O)N3CCN(c4ccccc4)CC3)n2C)cc1 | 60* | 0.2 | 0.4 | 78* | 1.8
COc1ccc(C(NC(=O)CNC(C)=O)C(=O)Nc2ccc3c(c2)OCCO3)cc1 (centres undefined) | 16 | 0.9 | 0.8 | 5 | 0.9
COc1ccc(S(=O)(=O)NCc2ccccc2)cc1 | 97* | 1.7 | 0 | -73 | 0.9
COc1ccc(CNC(=O)C2CCCN2S(=O)(=O)c2ccc(C)cc2)cc1 (centres undefined) | 80* | 0.9 | 0.2 | 14 | 1.6
COc1ccc(-c2nnnn2C)cc1S(=O)(=O)NCc1ccccc1 | 10 | 0.9 | 0.9 | 7 | 0.8
CCc1cc2c(=O)n(Cc3ccco3)c(SCc3c(C)noc3C)nc2s1 | 51* | 0.1 | 0.5 | 90* | 1.2
SMILES | CYP2C19 inhib | CYP2C9 activ | CYP2C19 activ | CYP2C9 inhib | PLAP activator
CC(C)Oc1ccccc1C1CC(=O)Nc2cc3c(cc21)OCCO3 (centres undefined) | 96* | 0 | 0 | 96* | 1
COc1ccc2c(c1)c(=O)oc1cc(OCC(=O)NC3CC3)ccc12 | 60* | 0.8 | 0.4 | 15 | 0.8
O=c1[nH]c2ccccc2n1Cc1ccc(Cl)cc1 | 73* | 0.8 | 0.3 | 24 | 1.1
CCOC(=O)CN(C(=O)CSc1nnc(CNc2ccc(C)cc2C)o1)c1ccccc1 | 33 | 0.5 | 0.7 | 47 | 1.4
COc1cc(C)c(S(=O)(=O)N2CCN(C)CC2)cc1C | 62* | 1.1 | 0.4 | -14 | 1.2
COc1ccc(CNc2oc(Cc3cccc4ccccc34)nc2C#N)cc1 | 79* | 0 | 0.2 | 96* | 1.2
Cc1n[nH]c(C)c1S(=O)(=O)N1CCCC(C(=O)NCc2cccs2)C1 (centres undefined) | 36 | 1.1 | 0.6 | -6 | 1
O=C(NN1CCOCC1)c1cc(-c2cccc(Cl)c2)nc2ccccc12 | 13 | 0.9 | 0.9 | 7 | 1.2
O=C(Nc1cccc(F)c1)c1ccc2c(c1)OCO2 | 94* | 0.5 | 0.1 | 50* | 0.8
Cc1ccnc(N2C(=O)C3C4CC(C(Br)C4Br)C3C2=O)c1 (centres undefined) | 6 | 1 | 0.9 | -4 | 1
CC(=O)Nc1ccc(SCC(=O)OCC(=O)NC(=O)NCc2ccco2)cc1 | 20 | 0.3 | 0.8 | 66* | 0.9
COc1ccccc1-c1c(C)c(C)nc(N)c1C#N | 13 | 1 | 0.9 | 1 | 0.9
Cc1cc(C)nc(-n2nc(C)c3c(=O)[nH]c(C(F)(F)F)nc32)n1 | 9 | 1 | 0.9 | 4 | 0.9
c1ccc(OCCCc2nc(-c3ccccn3)no2)cc1 | 80* | 0.7 | 0.2 | 33 | 1
CCOc1ccc2oc(-c3ccccc3)c(C(=O)N3CCN(CCO)CC3)c2c1 | 40 | 0.2 | 0.6 | 82* | 1.4
Cc1nn(-c2ccccc2)c(C)c1/C=N/NC(=O)c1cc(-c2ccc(Br)s2)[nH]n1 | 77* | 0.2 | 0.2 | 84* | 0.9
CCn1c2ccccc2c2cc(N=C3SC(CC(=O)Nc4ccccc4)C(=O)N3C)ccc21 (centres undefined) | 37 | 0.1 | 0.6 | 87* | 1
CN(C)S(=O)(=O)c1cccc(C(=O)OCC(=O)NCc2ccccc2)c1 | -7 | 1 | 1.1 | 3 | 0.9
COC(=O)c1c(C(=O)OC)c(C)n(Cc2cccnc2)c1C | 28 | 0.5 | 0.7 | 51* | 0.8
COC(=O)c1cc(=O)n2c(-c3ccc(OC)cc3)csc2n1 | -16 | 1.1 | 1.2 | -12 | 1
CN1c2ccccc2C(C)(C)[C@]12C=Cc1cc(O)ccc1O2 | 97* | 0.1 | 0 | 95* | 0.5
Clc1cccc(-c2nnc(SC/C=C/c3ccccc3)n2Cc2ccco2)c1 | 65* | 0.3 | 0.4 | 67* | 1.2
CCc1nc(SCc2cccnc2)c2c(=O)n(C)c(=O)n(C)c2n1 | 94* | 0.6 | 0.1 | 42 | 1.1
CCCNS(=O)(=O)c1ccc(OCC(=O)OC)cc1 | 53* | 0.4 | 0.5 | 56* | 1.1
CCC(C)N=CC1=C(O)CC(c2ccccc2)CC1=O (centres undefined) | 52* | 0.5 | 0.5 | 45 | 1.3
CCn1c(NC(=S)Nc2ccccc2)nc2ccccc21 | 32 | 0.8 | 0.7 | 20 | 1
CSc1nc(Oc2ccccc2)c2sccc2n1 | 10 | 0.4 | 0.9 | 60* | 0.9
COCCn1c(SCC(=O)Nc2cccc(C)c2)nnc1C(C)C | 68* | 1.1 | 0.3 | -10 | 0.8

Screens deposited in PubChem by Sanford-Burnham Center for Chemical Genomics.
